Hit rate of the full screen: of about 110,000 compounds, about 40 (0.04%) were called active. Entries that show only a call come without a potency. Inconclusive results (about 22%) are left out. Calls follow the shape of the dose curve; as a rule, active = well fitted curve in the direction sought with a large enough effect in the signal ratio (not every such curve was filed as active); inconclusive = small, poorly fitted or top-dose-only effect, or a change in a side signal; inactive = flat fitted curve, though single readings scatter; the % refers to the signal ratio. The full list was thinned out, with actives kept by preference.
Potency is read from the fitted curve at half-maximal effect.

This experiment is described as follows: IkB Signaling. The note with it: ABC-DLBCL IkBa-CBG/CBR dual luciferase ratio, 4 h; series mostly up to 57.1 µM. The source says:
NIH Molecular Libraries Screening Centers Network [MLSCN]
NIH Chemical Genomics Center [NCGC]
Nuclear factor kappa-B (NF-kappa-B) plays an important role in normal B cell development and survival. Diffuse large B cell lymphoma (DLBCL) is the most commonly observed type of non-Hodgkin's lymphoma. Gene expression analysis has identified an activated B cell-like subtype of DLBCL (ABC-DLBCL) which expresses known NF-kappa-B target genes. […] However, targets upstream of IKK have been largely unexplored and so nodes upstream of IKK in the NF-kappa-B pathway remain untested due to the lack of chemical probes.
A cell-sensor assay for I-kappa-B-alpha stabilization was developed with NIH investigator Dr. R. Eric Davis in Dr. Louis M. Staudt's laboratory. The assay uses green (CBG68) and red (CBR) emitting beetle luciferases [Chroma-Glo(TM) developed by Promega Corp.] where the green luciferase is fused to I-kappa-B-alpha and the red luciferase is present in its native state. Both luciferase genes are stably present in the OCI-Ly3 human ABC DLBCL cell line, but their expression is under the control of tetracycline-inducible promoters. Following the addition of doxycycline to induce expression of the luciferases, the green luminescence in control cultures rises only slowly because the CBG fusion partner I-kappa-B-alpha is targeted by IKK activity for rapid degradation. In contrast, green luminescence rises rapidly in the presence of proteasome inhibitors or IKK inhibitors. The rise in red luminescence of CBR is not affected by proteasome or IKK inhibitors, and serves as normalization for cell number and nonspecific effects. Compounds were screened as a concentration-titration series that ranged from 57 uM to 0.7 nM.
NCGC Assay Protocol Summary:
Cells were seeded in 1536-well plates at 5000 cells/3ul in IMDM medium containing 0.5% FBS, w/o phenol red, L-glutamine, 25 mM HEPES, 3 mg/ml sodium bicarbonate. After centrifugation for 1 min. at 1000 rpm, 23 nl of compounds or DMSO were delivered to each well using a pin tool. Then 1ul 80ng/ml doxycycline was dispensed into white solid 1536-well plates and the plates were incubated at 37C/5% C02 in a cell incubator for 4 hrs. Then 4 ul Chroma-Glo luminescent substrate mix (Promega) was added to each well. The plate was incubated at R.T. for 10-15 min. The plates were measured on a ViewLux plate reader for green luminescence (540/20 nm filter) and red luminescence (618/8 nm filter). The green and red luminescent signals were corrected for red and green luminescence filter overlap using previously determined filter calibration constants (determined using the procedure outlined in the Promega Technical Manual). The %Activity was determined from the ratio of corrected green/red luminescent values. Green luminescent and ratio %Activity was determined by normalizing to the difference in signal between basal cells (0% Activity) and cells incubated with 10 uM of the proteasome inhibitor MG-132 (100% Activity). Red luminescent %Activity was normalized to the difference between red luminesence in basal cells (0%Activity) and zero luminescence (-100% Activity).
Concentration-response curves were fitted to the signals arising from the green luminescence (I-kappa-B-alpha-luciferase fusion; IkB-luc) and the red luminescence (unfused luciferase; luc) as well as the calculated ratio. The concentration-effect curves were then classified based on curve quality (r2), response magnitude and degree of measured activity. Compounds were then categorized based on their concentration-response curves for all three datasets (Ikb-luc, luc and ratio).
Keywords: IKK, I-kappa-B, IkB, IkBa, cytotoxicity, luminescence, MLSMR, MLSCN, NIH Roadmap, qHTS, NCGC
With `Cc1ccccc1CN1CCC(CNC(=O)c2c(C)oc3ncnc(N4CCCCC4)c23)CC1`, the Potency entry was “inactive”. On to `CC(C)c1ccc(NC(=O)Cn2c3ncccc3c(=O)n2-c2ccccc2)cc1`, for which the Potency result was “inactive”.

As to `COc1ccc(NC(=O)C2CCN(c3ccc(Sc4ccc(C)cc4)nn3)CC2)c(OC)c1`, the Potency entry is “inactive”. For the compound `Cc1ccc(Cl)cc1N1CCN(C(=O)c2cn(C)c3ccc(S(=O)(=O)N(C)C4CCCCC4)cc3c2=O)CC1`, the Potency entry is “inactive”. With `CCOC(=O)c1cccc(NC(=O)Cn2cnc3nc4c(cc3c2=O)CCCC4)c1`, the Potency result is “inactive”.

`CCCCC(=O)OC1=CN(Cc2ccccc2)S(=O)(=O)c2ccccc21`: the Potency result was “inactive”. `O=C(CS(=O)(=O)c1cccc2nsnc12)N1CCN(c2cccc(Cl)c2)CC1`: the Potency entry was “inactive”. As to `Cc1cc(C)cc(NS(=O)(=O)c2ccc(-c3cc(C)no3)s2)c1`, the Potency result is “inactive”. With `Cc1ccc(-c2cnc(C3CC3)o2)cc1S(=O)(=O)Nc1cccc(C)c1C`, the Potency result is “inactive”.

With `COC(=O)c1ccccc1NC(=O)c1cnn(-c2ccc(F)cc2)c1-n1cccc1`, the Potency result is “inactive”. For `Cc1ccccc1OCC(=O)Nc1c(C(=O)Nc2ccccc2F)oc2ccccc12` the value was “inactive”; for `COC(=O)c1ccc(NC(=O)CCc2c(C)nn(-c3ccc(N4CCCC4)nn3)c2C)cc1`, “inactive”. Consider `COc1cc(NC(=O)C2=CC(c3ccco3)=NS(=O)(=O)N2C)cc(OC)c1OC`, for which the Potency entry is “inactive”. `CC1CCN(S(=O)(=O)c2ccc3c(c2)N(CC(=O)NCc2ccccc2Cl)C(=O)CO3)CC1`: the Potency result was “inactive”. Next, `CCCC(=O)Nc1c(O)c2ccccc2[nH]c1=O`: “inactive”; `COc1ccc(C2NC(=O)N(C)C3=C2C(=O)N(c2ccc(C(=O)O)cc2)C3)cc1` (centres undefined): “inactive”; `CC(=O)Nc1ccc2nc(SCCOc3cc(C)cc(C)c3)sc2c1`: “inactive”. In the case of `Cc1ccc(S(=O)(=O)n2nc(-c3ccc(Cl)cc3)nc2NCc2ccccc2)cc1`, the Potency result is “inactive”.

For the compound `CCOc1ccc(OCC)c(Nc2nc3ccccc3n3nnnc23)c1`, the Potency entry is “inactive”. `CC1=C(c2ccc(C)c(C)c2)S(=O)(=O)NC1=NCc1ccccc1Cl`: the Potency entry was “inactive”. Turning to `CCC1CN(S(=O)(=O)c2cc(-c3cc(C)no3)ccc2C)c2cc(C)ccc2O1` (centres undefined), the Potency entry was “inactive”. As for `CCN(CCCNC(=O)c1c(C)oc2ncn(CC(C)C)c(=O)c12)Cc1ccccc1`, the Potency result is “inactive”. In the case of `COc1ccc(-c2nc3sc(CCNC(=O)C(C)(C)C)c(C)n3n2)cc1`, the Potency entry is “inactive”. For `CN1C(=O)c2[nH]nc(-c3ccc(F)cc3)c2C1c1ccccn1` (centres undefined) the value was “inactive”; for `CCc1ccccc1NC(=O)c1ccc2nc(CCc3ccccc3)oc2c1`, “inactive”; for `COc1cccc(NC(=O)CN2C(=O)c3ccccc3Sc3ncccc32)c1`, “inactive”. Next, `O=C(COc1ccccc1F)OCc1cc(=O)n2nc(C3CCCCC3)sc2n1`: “inactive”.

Consider `Cc1cccc(CSc2ccc(-c3cccs3)nn2)c1`, for which the Potency entry is “inactive”.

Consider `COCCNC(=O)c1cc(-c2cccc(Cl)c2)on1`, for which the Potency result was “inactive”.

For `CCCOC(=O)Cc1c(O)c2ccccc2[nH]c1=O`, the Potency result was “inactive”. `CN(C)CCN(Cc1ccccc1)S(=O)(=O)c1csc(C(N)=O)c1`: the Potency entry is “inactive”. As for `COc1ccc(-n2c(C)nc3c(cnn3-c3ccc(F)cc3)c2=O)cc1`, the Potency result was “inactive”. On to `COc1ccc(N2CCN(C(=O)c3ccc4c(Cl)c5c(nc4c3)CCCC5)CC2)cc1`, for which the Potency result was “inactive”. As to `O=C1C(c2[nH]c3ccccc3c2O)=Nc2ccccc21`, the Potency was 2510 nM (active). For `Cc1cc(OC(C)C(=O)Nc2sc3c(c2C(N)=O)CCCC3)ccc1Cl` (centres undefined) the value was “inactive”; for `Cc1cc(C)c2oc(C(=O)Nc3ccc(S(=O)(=O)N4CCCCCC4)cc3)cc(=O)c2c1`, “inactive”; for `CCC(=O)N1CCc2cc(S(=O)(=O)NC(Cc3ccccc3)C(=O)NCc3ccccc3)ccc21` (centres undefined), “inactive”.

`CCn1cc(C(=O)N(C)Cc2ccccc2)c(=O)c2cc(S(=O)(=O)N3CCCCCC3)ccc21`: the Potency entry was “inactive”. As for `CCCNC(=O)c1ccc2c(c1)ncn2-c1ccc(C)cc1C`, the Potency result is “inactive”.

As to `COc1ccc(S(=O)(=O)N2CCCCC2)cc1C(=O)NC1CCS(=O)(=O)C1` (centres undefined), the Potency entry was “inactive”. With `COC(=O)C1=C(c2ccccc2)c2ccccc2S(=O)(=O)N1CC(=O)Nc1ccccc1C(F)(F)F`, the Potency entry is “inactive”. As for `O=c1cc(-c2ccccc2)n2c(SCc3ccccc3)nnc2[nH]1`, the Potency result is “inactive”.

On to `CCc1ccccc1NC(=O)c1ccc2c(c1)CCN2S(C)(=O)=O`, for which the Potency result was “inactive”. Next, `COc1ccc(-c2nc3c4ccccc4n(CC(=O)Nc4ccc(C(C)=O)cc4)c(=O)n3n2)cc1`: “inactive”; `CCN1CCN(c2ncc3c(n2)CC(c2ccccc2O)CC3=O)CC1` (centres undefined): “inactive”. On to `COc1cccc(CNC(=O)C2CCC(CNS(=O)(=O)c3cccs3)CC2)c1` (centres undefined), for which the Potency result is “inactive”.

For the compound `CCOc1ccc(NC(=O)CCC(=O)N2CC(C)Oc3ccc(C)cc32)cc1` (centres undefined), the Potency entry was “inactive”. With `Cc1ccc2oc(=O)c3cnn(CC(=O)NCc4ccccc4Cl)c3c2c1`, the Potency entry is “inactive”. For `Cc1cc2c(cc1S(=O)(=O)CCC(=O)Nc1ccc(OC(F)(F)F)cc1)OCC(=O)N2`, the Potency result was “inactive”.

For the origin of these results see PubChem BioAssay AID445 (National Center for Advancing Translational Sciences (NCATS), 2006).
